Test results: PubChem BioAssay AID2417 (National Center for Advancing Translational Sciences (NCATS), 2010)
Screen size: about 140,000 compounds; about 4,300 (3.1%) were called active. Inconclusive results (about 21%) are left out. The full list was thinned out, with actives kept by preference. Unmarked numbers belong to inactive results.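 Rule for the calls: active = readout at or below -70, meaning at least 70% loss of cells showing the perinucleolar compartment, a nuclear body marking cancer cells; inconclusive = readout between -30 and a set limit; inactive = the rest.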

Experiment: High Content Assay for Compounds that inhibit the Assembly of the Perinucleolar Compartment;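 note: plate controls were DMSO wells for no effect and camptothecin positive control wells for full effect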
Settings: PC3M PTB-GFP, PNC prevalence imaging, 16 h; at 10 µM; stronger effect = lower value
Method in brief: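 Compounds are pinned in duplicate onto adhered PC3M cells stably expressing GFP-tagged PTB and incubated 16 h at 37 C. Cells are then fixed, nuclei stained with Hoechst, and PNC-positive cells counted.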

| Structure (SMILES) | activity change (PNC), negative = inhibition |
| --- | --- |
| CC(=O)NC(Cc1ccccc1)C(=O)NC1CCN(c2ncccc2[N+](=O)[O-])CC1 (configuration not stated) | 23.2% |
| COc1ccc(S(=O)(=O)N2CCC(C(=O)N3CCc4ccccc4C3)CC2)cc1OC | -84.1% (active) |
| Cc1ccc(NC(=O)c2oc(=O)c3ccccc3c2-c2ccccc2)c(C)c1 | 36.6% |
| Cc1cc(C)n(-c2cc(Oc3ccccc3)ncn2)n1 | 61.7% |
| CCOC(=O)C1CCN(C(=O)CSc2cc(=O)n(C)c3ccccc23)CC1 | 0.103% |
| COc1ccc(-c2cc3ccc(OCc4nn[nH]n4)cc3oc2=O)cc1 | -119% (active) |
| COc1ccc(NC(=O)c2c(SC)nsc2SC)cc1 | -6.12% |
| COCCn1c(=O)[nH]c(=O)c2cc(C(=O)c3cc(OC)ccc3O)cnc21 | -8.95% |
| COc1cc(NC(=O)N2CCOCC2)cc(OC)c1 | 29.1% |
| C=C(C)CNC(=S)/N=c1\scc(C)n1CC | -100% (active) |
| Cc1cc(C)c(C#N)c(SCC(=O)NN2CC(=O)N(c3ccccc3F)CC2=O)n1 | 43.3% |
| COc1ccc2c(c1)C(SCC(=O)NCc1ccccc1)CC(C)(C)O2 (configuration not stated) | 27.2% |
| O=C(NN1C(=O)C2C3C=CC(O3)C2C1=O)c1ccncc1 (configuration not stated) | 36% |
| Cc1onc(-c2ccccc2)c1C(=O)N1CCOCC1 | -109% (active) |
| CCOC(=O)CNC(=O)CSc1nnnn1-c1cc(C)ccc1C | -8.66% |
| CN(C)/C(=N\OC(=O)c1ccccc1)c1nonc1N | 6.05% |
| CC(=O)N/C(=C/c1ccc(Cl)cc1)C(=O)NCCc1c[nH]c2ccccc12 | 19.3% |
| COc1ccc(N2C(=O)C(O)C2c2ccc(C)cc2)cc1 (configuration not stated) | -29.1% |
| CCOC(=O)C1=C(CSc2nnnn2C)N(C)C(=O)NC1c1ccccc1 (configuration not stated) | 19.9% |
| CCCc1[nH]nc2c1C(C1CC=CCC1)C(C#N)=C(N)O2 (configuration not stated) | 26.7% |
| Cc1ccc(NC(=O)Cn2cccc2C2=NC(c3ccccc3)CO2)c(C)c1 (configuration not stated) | 17.1% |
| CCOC(=O)c1nn(-c2ccccc2F)c2nc(Nc3ccccc3)cc(=O)n12 | -91% (active) |
| COC(=O)C1=C(Nc2ccc(OC)cc2)C=C(C)C(C(=O)OC)C1c1ccc(C)cc1 (configuration not stated) | -17.7% |

| Structure (SMILES) | activity change (PNC), negative = inhibition |
| --- | --- |
| COc1ccccc1-c1nnc(SCC(=O)Nc2cc(C)on2)o1 | -4.25% |
| CNC(=S)N1CCN(c2ccccn2)CC1 | -10.5% |
| COC(=O)C1=C(C)N(C)C(=S)NC1c1ccccc1 (configuration not stated) | -28.4% |
| O=C(O)c1ccc(NC(=O)c2cccs2)cc1 | -100% (active) |
| COc1ccccc1C(=O)Nn1c(-c2cccs2)nc2ccccc2c1=O | -26.6% |
| O=C(Nc1nc2ccccc2s1)c1ccc2c(c1)OCO2 | 62.8% |
| CCCCN(CC)CCNC(=O)c1[nH]c(C)c(C(C)=O)c1C | -4.29% |
| CCOC(=O)c1nnn(-c2nonc2-n2cccc2)c1CN1CCC(C(=O)OCC)CC1 | 10.9% |
| C=CCn1c(SCC(=O)c2ccc(Br)cc2)nnc1C(C)NC(=O)Cc1ccc(OC)cc1 (configuration not stated) | 11.4% |
| CCS(=O)(=O)Nc1ccc(C2=NN(S(=O)(=O)c3ccc(F)cc3)C(c3ccco3)C2)cc1 (configuration not stated) | 13.9% |
| Cc1ccc(NC(=O)NC(=O)N(C2CCCCC2)S(=O)(=O)c2ccccc2)cc1 | 8.69% |
| Cc1[nH]c2ccccc2c1C(=O)COC(=O)c1c(-c2ccccc2)noc1C | -121% (active) |
| COc1ccccc1/C=N\Nc1cc(C)nc(-n2nc(C)cc2C)n1 | -20.8% |
| Cc1cc(Cl)c(S(=O)(=O)Nc2ccc3c(c2)OCCO3)cc1OCC(N)=O | -121% (active) |
| O=C(/C=C/c1cccc([N+](=O)[O-])c1)NCCSCc1ccco1 | -113% (active) |
| CC1CCN(C(=O)c2ccc(S(=O)(=O)Cc3cc(F)ccc3F)c([N+](=O)[O-])c2)CC1 | 25.9% |
| O=C(COc1ccc2oc3c(c2c1)CCCC3)Nc1ccccn1 | -26.2% |
| O=C(NCCN1CCOCC1)[C@H](Cc1ccccc1)N1C(=O)c2ccccc2C1=O | -13.4% |
| COc1ccc(CCC(=O)OCC(=O)Nc2ccc(C)c(S(=O)(=O)N(C)C)c2)cc1 | 34.8% |
| CC(=O)c1ccc(NC(=S)NC(=O)CC(C)C)cc1 | 18.7% |
| C=CCNC(=O)c1ccccc1NC(=O)c1ccc(Cl)c(S(=O)(=O)Nc2cccc(C)c2C)c1 | -8.83% |
| Cc1ccc(C)c(NC(=O)CSc2nc3c(oc4ccccc43)c(=O)n2-c2ccccc2)c1 | -5.79% |
| O=C(Oc1ccccc1Cl)c1ccc(N2CCOCC2)c([N+](=O)[O-])c1 | 20.3% |

| Structure (SMILES) | activity change (PNC), negative = inhibition |
| --- | --- |
| COc1cc(C)nc(N2CCCC(C(=O)NCC(C)C)C2)n1 (configuration not stated) | -100% (active) |
| CCc1ccc(N2CC(C(=O)NC3=NCCS3)CC2=O)cc1 (configuration not stated) | 10.4% |
| Cc1scc(C(=O)NNC(=S)NCc2ccccc2)c1C | 11.8% |
| Cc1ccc(C(=O)OCC(=O)NCc2ccc3c(c2)OCO3)s1 | -9.27% |
| CCN(CC(=O)NC1CCS(=O)(=O)C1)S(=O)(=O)c1ccccc1 (configuration not stated) | -23.3% |
| CCOC(=O)Nc1sc(C(=O)N(C)C)c(C)c1C(=O)OCC | 10.4% |
| Cc1ccc(C)c(NC(=O)CCC(=O)NNC(=O)c2cccs2)c1 | 30.9% |
| Cc1ccc(S(=O)(=O)N2CCC(C(=O)N[C@@H](C)C(=O)NCc3ccco3)CC2)cc1 | 61.1% |
| C=CCN(c1ccc(C(=O)Nc2cc(C)cc(C)c2)cc1)S(C)(=O)=O | 0% |
| O=C(c1cc(Cl)cc(Cl)c1)N1CCC(=O)N(C(COCc2ccccc2)Cc2ccccc2)CC1 (configuration not stated) | 27.5% |
| Cc1onc(-c2ccccc2Cl)c1C(=O)NCCn1ccc2ccccc21 | -12.7% |
| COc1ccccc1N1CCN(CC(=O)NC(=O)NCc2ccco2)CC1 | -19.8% |
| Cc1cc(C)nc(NC(=O)c2cccc([N+](=O)[O-])c2)c1 | 69% |
| N/C(=N\OC(=O)N1c2ccccc2Sc2ccccc21)c1ccc(Br)cc1 | -113% (active) |
| N#CC1=C(N)N(c2ccccc2)C2=C(C(=O)CCC2)C1c1ccccc1 (configuration not stated) | 5.97% |
| Cc1nn(C)c(C(=O)NNC(=S)NC2CCCCC2)c1Cl | 8.24% |
| O=C(NCCCn1ccnc1)Nc1ccc(Cl)cc1Cl | -114% (active) |
| Cc1ccc(S(=O)(=O)N(C)C)cc1NC(=O)COC(=O)c1c(C)noc1C | -21.3% |
| O=c1cc(CN2CCN(S(=O)(=O)/C=C/c3ccccc3)CC2)c2ccc(O)cc2o1 | -11.6% |
| CC1(C)CC(=O)C(N=Nc2ccc(S(=O)(=O)N3CCCCCC3)cc2)=C(O)C1 | 24.1% |
| O=C(Nc1ccccc1Cc1ccccc1)c1ccc2c(c1)SC1=NS(=O)(=O)CCN12 | 18.7% |
| COc1cc(NC(=O)c2cc([N+](=O)[O-])ccc2Br)ccc1NC(=O)c1ccco1 | 38.2% |
| O=C(Nc1ccccc1)c1ccc2nsnc2c1 | -106% (active) |

| Structure (SMILES) | activity change (PNC), negative = inhibition |
| --- | --- |
| CCOC(=O)c1c(NC(=O)Cn2nc(C(F)(F)F)cc2C)sc2c1CCC2 | 36.1% |
| CC(=O)c1ccc(NC(=O)Nc2ccc([N+](=O)[O-])cc2C)cc1 | -13% |
| Cc1nnc(NC(=O)/C=C/c2ccco2)s1 | -22.5% |
| CNC(=O)/C(C#N)=C/c1c(F)cccc1Cl | 52.2% |
| CC(C)N1C(=O)N(c2ccccc2)C(C)(O)CC1(C)C (configuration not stated) | -24.7% |
| CCCSc1nc2[nH]ncc2c(=O)[nH]1 | 26.1% |
| CSc1cccc(NC(=O)CSc2ccccc2)c1 | 1.35% |
| COC(C(=O)Nc1ccc(C(C)=O)cc1)c1ccccc1 (configuration not stated) | -124% (active) |
| O=c1c2sccc2nc(SCc2cc(=O)n3ccccc3n2)n1-c1ccc(Br)cc1 | 0.678% |
| COCCNC(=O)C(c1ccc(C)o1)N(Cc1ccccc1)C(=O)Cn1nnc2ccccc21 (configuration not stated) | -83.4% (active) |
| Cc1ccc(Oc2cc(NC(=O)CCCn3nc(C)c([N+](=O)[O-])c3C)cc([N+](=O)[O-])c2)cc1 | 5% |
| CCCOc1ccc(NC(=O)C2OC3OC(C)(C)OC3C3OC(C)(C)OC23)cc1 (configuration not stated) | 10.2% |
| O=C(Nn1c(-c2ccccc2)nc2ccccc2c1=O)c1ccc([N+](=O)[O-])cc1 | 38.7% |
| CCCCN(CC)C(=S)Nc1ccc2nc3n(c(=O)c2c1)CCCCC3 | 41.2% |
| Cc1ccc(OCC(=O)Nc2ccc(-c3nnc(-c4ccco4)o3)cc2)cc1 | 63.9% |
| CC(C)CNC(=S)NNC(=O)c1nn(C)cc1Cl | -100% (active) |
| O=C(CNS(=O)(=O)c1ccccc1)NCC(=O)OCc1ccccc1F | 26% |
| CN1CCN(CC(=O)Nc2sc3c(c2C#N)CCC(C(C)(C)C)C3)CC1 (configuration not stated) | -86.5% (active) |
| CC(=O)Nc1ccc(NC(=O)C(C)OC(=O)c2ccccc2C(=O)c2ccc(Cl)c([N+](=O)[O-])c2)cc1 (configuration not stated) | 14.8% |
| O=C(COC(=O)Cc1ccc(Br)cc1)Nc1c(F)c(F)c(F)c(F)c1F | 16.2% |
| N#CCCN1CCN(S(=O)(=O)c2ccc(S(=O)(=O)NC3CC3)cc2)CC1 | -11.6% |
| CCCCOc1ccc(CSC(=N)N)cc1[N+](=O)[O-] | -6.06% |
| O=C(CCc1[nH]c2ccccc2c1Sc1ccccc1)N(CCO)CCO | 85.7% |
